Mtb bLac sens – beta-lactam sensitization of Mtb H37Rv; M. tuberculosis H37Rv growth with meropenem, percent inhibition; inhibition, % at 25 µM; 0.27% of 330,000 active; call rule not given here;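 further: growth measured after seven days incubation then overnight dye step; 0% = bacteria only wells and 100% = bacteria with antibiotic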
BJeLR viability – kills HRASV12-expressing BJeLR cells. 0.17% of 300,000 active. inhibition, % (test concentration not listed). BJeLR (HRASV12) viability, CellTiter-Glo ATP luminescence, 48 h; in the data active means inhibition above about 50%
Mtb BioA inh – BioA (M. tuberculosis) enzyme inhibition. purified M. tuberculosis BioA enzyme, plate reader. inhibition, % at 9.99 µM. 0.096% of 360,000 active. AID 602481; in the data active means inhibition above about 40%
Y pestis TopoI – Y. pestis Topo-I inhibition via cleavage products. Y. pestis Topo-I cleavage product accumulation, plate reader. activity, % at 10 µM. 0.064% of 360,000 active. AID 504884; in the data active means activity above about 50%, passing the limit was not always enough
CCHF vOTU inh-1 – CCHFV vOTU protease inhibition. 0.55% of 370,000 active. Pep-AMC fluorescence. inhibition, % at 11.5 µM. AID 651958; further: 0% = vehicle wells with enzyme and 100% = no enzyme wells
RecA intein inh – blocks M. tuberculosis RecA intein splicing. cell-free RecA intein splicing, fluorescence. inhibition, % (concentration not given with the values). 0.75% of 290,000 active. AID 2221; in the data active means inhibition above about 30%;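 further: 0% = vehicle wells and 100% = reference inhibitor control wells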
Target sequence (P9WHJ3 whole entry, looked up): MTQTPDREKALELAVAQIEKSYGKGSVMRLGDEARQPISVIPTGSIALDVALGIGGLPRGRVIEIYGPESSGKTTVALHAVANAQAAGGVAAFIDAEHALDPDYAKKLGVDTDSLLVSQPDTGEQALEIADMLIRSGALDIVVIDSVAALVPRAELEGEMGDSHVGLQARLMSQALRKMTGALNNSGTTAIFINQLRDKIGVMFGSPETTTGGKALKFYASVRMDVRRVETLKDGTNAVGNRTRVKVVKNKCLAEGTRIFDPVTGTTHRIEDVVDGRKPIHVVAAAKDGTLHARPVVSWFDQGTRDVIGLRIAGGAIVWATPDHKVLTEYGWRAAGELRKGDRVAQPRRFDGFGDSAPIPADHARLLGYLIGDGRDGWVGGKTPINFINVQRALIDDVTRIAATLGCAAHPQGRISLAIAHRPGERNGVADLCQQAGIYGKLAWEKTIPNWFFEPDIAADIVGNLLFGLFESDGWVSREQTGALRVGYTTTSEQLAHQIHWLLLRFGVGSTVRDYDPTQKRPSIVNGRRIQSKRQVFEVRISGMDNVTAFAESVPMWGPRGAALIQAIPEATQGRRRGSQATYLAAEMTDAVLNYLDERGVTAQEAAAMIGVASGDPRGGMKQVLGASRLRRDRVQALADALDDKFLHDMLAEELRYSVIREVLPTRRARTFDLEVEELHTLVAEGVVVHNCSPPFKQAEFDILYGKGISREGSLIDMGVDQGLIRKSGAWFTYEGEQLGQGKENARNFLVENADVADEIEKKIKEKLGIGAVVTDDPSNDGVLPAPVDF
CCHF vOTU inh-2 – confirmation of CCHF virus vOTU protease inhibitors | 17% of 1,900 active | shares compounds with CCHF vOTU inh-1 | inhibition, % at 11.5 µM | Recombinant CCHFV vOTU, Pep-AMC fluorescence
Numbers without * were called inactive; ? = inconclusive; nt = not tested or not shown. Only some compounds are listed: those with a hit (about 1.1% of all), similar ones and a draw of the others. Unless noted, no stated cut-off is given here; in the data, active means inhibition above about 30%; inactive means the rest.

SMILES	Mtb bLac sens	BJeLR viability	Mtb BioA inh	Y pestis TopoI	CCHF vOTU inh-1	RecA intein inh	CCHF vOTU inh-2
CCCCCCCCN1C(=O)[C@@H](CC(=O)NCc2cccc(C(F)(F)F)c2)C[C@@]2(C(=O)OC)C1=C[C@H](COCc1ccccc1)O[C@@H]2C	nt	nt	nt	nt	32*	nt	23
COc1ccc(/C=N/NC(=O)c2cc[n+]([O-])cc2)cc1OC	-6	2	-1	-3	nt	-1	nt
COc1ccc(NC(=O)N(C)C[C@@H]2Oc3c(NS(=O)(=O)c4ccc(OC)cc4)cccc3C(=O)N([C@H](C)CO)C[C@H]2C)cc1	nt	nt	-2	nt	nt	nt	nt
C[C@@H]1CN([C@@H](C)CO)C(=O)c2cc(-c3cccnc3)cnc2O[C@@H]1CN(C)C(=O)C1CCOCC1	nt	nt	-2	nt	nt	nt	nt
CCCC#Cc1ccc2c(c1)O[C@H](CN(C)C(=O)c1ccccc1)[C@H](C)CN([C@@H](C)CO)S2(=O)=O	nt	nt	2	nt	nt	nt	nt
CC(C)(C)CC(C)(C)NC(=O)Nc1cccc([N+](=O)[O-])c1	6	11	1	-11	39*	4	-12
CN(C)C(=O)C[C@H]1C[C@@H]2c3cc(NS(=O)(=O)c4ccccc4)ccc3O[C@@H]2[C@H](CO)O1	nt	nt	0	nt	nt	nt	nt
C[C@H]1CCCCO[C@H](CN(C)C(=O)c2ccncc2)[C@@H](C)CN([C@@H](C)CO)C(=O)c2cc(NS(C)(=O)=O)ccc2O1	nt	nt	6	nt	nt	nt	nt
CO[C@H]1CN(C)C(=O)c2ccc(NC(=O)c3ccccc3F)cc2OC[C@@H](C)N(CC2CC2)C[C@H]1C	nt	nt	0	nt	nt	nt	nt
CN(C)CC#Cc1cccc(-c2nc(C(=O)NCCCN3CCOCC3)cc3c2[C@H](CCO)N(S(=O)C(C)(C)C)C3)c1 (stereo partly specified)	nt	nt	-1	nt	nt	nt	nt
CCC1Sc2ccc(S(=O)(=O)CCC(=O)Nc3ccc(OC(F)(F)F)cc3)cc2NC1=O (stereo unspecified)	1	20	-1	3	39*	1	8
Cc1ccc(NC(=O)CSc2nnc(-c3cc(-c4ccc(Cl)cc4)n[nH]3)n2N)cc1	nt	nt	nt	nt	99*	nt	-1
COC(=O)Cc1c(C(=O)OC)nnn1-c1ccc(OC)cc1	4	-3	-1	0	1	-2	nt
COc1ccc(OCC(=O)NNC(=O)C(=O)Nc2cc(OC)ccc2OC)cc1	67	-7	-1	-7	35*	-3	3
O=C(/C=C/c1ccccc1Br)c1ccc2c(c1)OCO2	17	6	-1	15	23	9	nt
NC(=S)NN=Cc1nccc2c(N)cccc12	nt	nt	1	-6	64*	nt	28
CN(CC(=O)Nc1ccc(F)cc1)C(=O)COC(=O)c1ccccc1	-11	0	-1	3	30*	0	-2
C[C@@H]1CN([C@@H](C)CO)C(=O)Cc2cc(NC(=O)c3ccncc3)ccc2O[C@@H]1CN(C)S(=O)(=O)c1ccc(F)cc1	nt	nt	0	nt	nt	nt	nt
CCCCCCCCN1C(=O)[C@@H](CC(=O)NCc2cccc(C(F)(F)F)c2)C[C@@]2(C(=O)OC)C1=C[C@H](C(C)C)O[C@@H]2C1CC1	nt	nt	nt	nt	30*	nt	31*
COCC(=O)Nc1ccc2c(c1)[C@@H]1C[C@@H](CC(=O)N3CCc4ccccc4C3)O[C@@H](CO)[C@@H]1O2	nt	nt	-1	nt	nt	nt	nt
Cc1cccc(Nc2nc(N)c([N+](=O)[O-])c(N3CCCC(C)C3)n2)c1 (stereo unspecified)	37	14	nt	27	31*	6	17
COC(=O)c1ccsc1NS(C)(=O)=O	nt	nt	nt	nt	31*	nt	-19
COc1ccccc1C(=O)NC(=S)Nc1ccccc1N1CCCC1	?	-1	1	3	41*	nt	11
CC(=O)c1ccc(C(=O)N2CCCC(C(=O)c3cc(F)ccc3F)C2)s1 (stereo unspecified)	-14	-5	38	-4	1	2	nt
CCOC(=O)N1CCN(C(=O)C[C@@H]2C[C@@]3(C(=O)OC)CC(C)(C)CC=C3N(Cc3ccccc3)C2=O)CC1	nt	nt	nt	nt	20	nt	nt
SMILES	Mtb bLac sens	BJeLR viability	Mtb BioA inh	Y pestis TopoI	CCHF vOTU inh-1	RecA intein inh	CCHF vOTU inh-2
CN1CCc2c(sc3c2c(=O)n(-c2ccccc2)c2nnc(SCc4ccccc4)n32)C1	10	1	3	4	31*	2	-7
FC(F)(F)c1ccccc1/C=N/Nc1ccccn1	6	-14	nt	6	4	0	nt
COc1ccc(N(C)S(=O)(=O)c2cccc(C(=O)Nc3nnc(C)s3)c2)cc1	1	nt	-1	4	17	nt	nt
O=C1Nc2ccccc2Nc2ccc([N+](=O)[O-])cc21	?	3	-1	-14	38*	3	27
Cc1ccc(S(=O)(=O)N2[C@@H](c3ccc(Br)cc3)C(C(=O)O)=CC[C@H]2c2ccc(Cl)c(Cl)c2)cc1	2	nt	8	17	32*	nt	9
O=C(CCN1CCCCC1)NCC[C@@H]1CC[C@@H](NC(=O)C2CCCC2)[C@H](CO)O1	nt	nt	1	nt	nt	nt	nt
Nn1cnnc1N/N=C/c1cccc(Cl)c1Cl	5	4	5	-9	61*	-1	-1
O=C1C=C(Nc2cccnc2)c2ccccc2C1=O	nt	nt	nt	-3	98*	nt	96*
COC(=O)c1sc(N2C(=O)C(O)=C(C(=O)c3ccc(C)o3)C2c2ccc([N+](=O)[O-])cc2)nc1C (stereo unspecified)	-4	-5	0	25	31*	1	-1
COc1cc(C(N)=O)ccc1OCc1ccccc1	2	-2	4	6	30*	-5	-27
CCCCCCn1c(=O)n2n(c1=O)C[C@]1(OC(=O)NCC3CCCCC3)CN(S(=O)(=O)c3ccc(C)cc3)C[C@]1(O)C2	nt	nt	0	-5	32*	nt	8
CN=C(Nc1ccc(Cl)cc1)c1ccc(C(F)(F)F)cc1	-6	3	3	9	36*	-1	-5
Cc1noc(C)c1NC(=O)N(C)C[C@H]1Oc2ccc(NC(=O)Cc3ccccc3)cc2CC(=O)N([C@H](C)CO)C[C@@H]1C	nt	nt	0	nt	nt	nt	nt
O=C(C[C@H]1CC[C@H]2[C@@H](COC[C@H](O)CN2Cc2cc(F)cc(F)c2)O1)NC1CCCC1	nt	nt	-2	nt	nt	nt	nt
CCOC(=O)C1=C(CC)Nc2ccccc2N/C1=N\S(=O)(=O)c1ccc(C(=O)OCC)cc1	-4	5	nt	16	30*	3	6
O=[N+]([O-])c1ccc(N=Nc2ccc(O)cc2O)cc1	31	28	0	-7	-3	6	nt
Cc1noc(C)c1NC(=O)N(C)C[C@H]1Oc2ccc(NC(=O)Nc3cccc4ccccc34)cc2C(=O)N([C@H](C)CO)C[C@H]1C	nt	nt	1	nt	nt	nt	nt
CCCCn1c(N)c(N(CC(C)C)C(=O)c2cccs2)c(=O)[nH]c1=O	-8	-26	0	-1	39*	-3	-13
COc1ccc(S(=O)(=O)Nc2ccc3c(c2)C(=O)N([C@H](C)CO)C[C@H](C)[C@H](CN(C)C)OCCCC[C@H](C)O3)cc1	nt	nt	-2	nt	nt	nt	nt
